# Rows were chosen to be rich in hits. Some 3.6% of all compounds tested hit in one or more screens of this group.
# B2AR arrestin ag: ADRB2 beta-arrestin recruitment. HTLA Tango cells, beta-arrestin recruitment, luciferase luminescence, 18 h. Potency, µM (series often up to 46.1 µM), actives largely listed as activators. 44,000 tested, under 10 active. AID 1347077;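 note: potency is the fitted concentration of half-maximal effect; 0% = DMSO and full agonism = EC100 isoproterenol or metaproterenol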
#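 Luminescence read-out: arrestin recruitment to recombinant beta2-AR releases tTA, inducing luciferase. Cells exposed 18 hr at 37 degrees C to up to 46 microM compound; %Activity from corrected signal, concentration-response curves classified by r2, magnitude and efficacy.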
# GALK inhibitor: GALK (human) enzyme inhibition | P51570 | recombinant GALK, Kinase-Glo ATP luminescence, 1 h | Potency, µM (highest dose often 57.5 µM), for the others: top-dose activity, negative = inhibition, most hits filed as inhibitors | 44,000 tested, under 10 active;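 note: plate controls were full GALK reaction for no effect and reaction lacking GALK for full effect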
#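 Reactions with and without enzyme served as controls. GALK at 5 nM phosphorylates 100 uM galactose using 35 uM ATP (HEPES pH 8.0, Mg2+) for 1 h at RT, with luminescence read 10 min after adding Kinase-Glo Plus.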
# TSG101-PTAP inh: TSG101-PTAP interaction inhibition, HIV-1 budding. Fluorescence polarization, FITC-PTAP peptide/Tsg101, 20 min. Potency, µM (highest dose often 115 µM), usual class: inhibitors. 44,000 tested, under 10 active; note: potency is the fitted concentration of half-maximal effect; 0% is about no effect
# Target sequence (Q99816 whole entry, looked up): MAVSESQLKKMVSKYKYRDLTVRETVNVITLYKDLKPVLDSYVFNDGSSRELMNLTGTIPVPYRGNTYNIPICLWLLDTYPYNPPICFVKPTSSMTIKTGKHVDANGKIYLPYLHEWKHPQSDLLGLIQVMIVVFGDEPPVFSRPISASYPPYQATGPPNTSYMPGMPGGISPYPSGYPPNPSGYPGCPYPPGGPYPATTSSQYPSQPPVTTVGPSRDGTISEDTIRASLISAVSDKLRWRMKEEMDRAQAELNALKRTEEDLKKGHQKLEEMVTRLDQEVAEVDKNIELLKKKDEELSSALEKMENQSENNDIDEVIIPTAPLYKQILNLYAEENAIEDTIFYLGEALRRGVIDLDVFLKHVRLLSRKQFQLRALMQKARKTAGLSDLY
#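 Fluorescence polarization binding of Tsg101 binding domain (10 uM final) to FITC-labeled PTAP-motif peptide (50 nM final) in HEPES pH 7.5/NaCl/Tween 20/EDTA/TCEP buffer; 20 min at r.t. Actives by curve class, <25 µM, efficacy <60% inhibition.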
# DRV1 agonist: activates human resolvin D1 receptor GPR32. O75388. CHO-K1 GPR32 beta-arrestin PathHunter luminescence, 90 min; zero percent set by DMSO-only wells. activation, % at 76.9 µM. hit rate 2.5% among 48,000. AID 1346428;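 active = activation of at least 60% and not above a set upper limit, about 1 call in 100 departs from these limits; inconclusive = activation of 40% to 60%, or above that upper limit; inactive = activation under 40%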; note: 0% is about no effect
#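 Beta-arrestin recruitment read-out: luminescence from complemented beta-Gal in CHO-K1 GPR32 PathHunter cells, measured 1 h after detection reagent at ambient temperature following 90 min compound exposure at 37 °C; DMSO served as basal (EC0) control.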
# GALC G270D up: raises human GALC G270D mutant activity in cells; P54803; 145M-Twi-hGALC-G270D cells, HMU-beta-Gal fluorescence, 48 h; Potency, µM (doses to about 57.5 µM), most hits filed as activators; hit rate 0.1% among 45,000; note: potency is the fitted concentration of half-maximal effect; 0% is about no effect; nearly all actives have a fitted effect of over 65% in size
#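 qHTS, 1536-well; 145M-Twi-hGALC-G270D cells (WT line also made) in DMEM/F12 + 10% FBS; compound incubation on live cells; HMU-β-gal 0.1 mM final, pH 5.2, NaTC; carbonate stop; fluorescence increase = enhanced residual activity.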
# NTMT1 inhibitor: NTMT1 methyltransferase inhibition; hit rate 2.5% among 59,000; NTMT1 MTase-Glo SAH luminescence, purified enzyme; Potency, µM (series often up to 114 µM), for the others: at the highest dose activity change, negative = inhibition, most hits filed as inhibitors; Q9BV86; AID 1645870;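 note: potency is the fitted concentration of half-maximal effect; plate controls were DMSO vehicle for no effect and no enzyme for full effect; nearly all actives have a fitted effect of over 65% in size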
# Target sequence (Q9BV86 whole entry, looked up): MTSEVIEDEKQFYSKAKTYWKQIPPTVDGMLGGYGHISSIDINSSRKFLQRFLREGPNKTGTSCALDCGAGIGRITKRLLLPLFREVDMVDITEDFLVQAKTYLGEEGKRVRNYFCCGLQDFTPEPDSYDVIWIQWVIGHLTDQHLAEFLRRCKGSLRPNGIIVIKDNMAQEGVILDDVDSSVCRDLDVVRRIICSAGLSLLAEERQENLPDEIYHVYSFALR
# * hit, by the source's call; i = inactive; ? = inconclusive; nt = no result shown; ! = repeats disagree; [ ] = dose if it differs, or a comment. Unless noted, calls come from the whole dose curve; as a rule, active = well fitted curve in the direction sought with a large enough effect; inconclusive = small, poorly fitted or top-dose-only effect, or another doubt; inactive = no such curve, though single readings can be large; an effect the other way counts as inactive or inconclusive.
SMILES,B2AR arrestin ag,GALK inhibitor,TSG101-PTAP inh,DRV1 agonist,GALC G270D up,NTMT1 inhibitor
O=C(CSc1cn(CCNC(=O)c2ccccc2F)c2ccccc12)Nc1ccc(F)cc1,i,7%,i,91*,i,3%
CNc1oc(-c2cccc3c2OC(F)(F)O3)nc1C#N,nt,nt,nt,nt,nt,2%
COc1ccc(C2Nc3ccccc3C(=O)N2Cc2ccc(C(F)(F)F)o2)cc1COc1c(C)cccc1C (stereo not drawn),nt,nt,nt,nt,nt,12%
O=c1[nH]c([C@@H]2CCCN2)nc2c1oc1ccc(Cl)cc12,nt,nt,nt,nt,nt,25%
COc1ccccc1C1c2c(-c3ccc(Cl)cc3)n[nH]c2C(=O)N1c1ccc(C)cc1 (stereo not drawn),i,6%,i,-21,i,16%
Cc1cc(OCC(O)CN2CCN(c3cccc(Cl)c3)CC2)ccc1Cl (stereo not drawn),i,1%,i,70*,i,-8%
COc1cccc(-n2cc(C(=O)Nc3ccccc3C(N)=O)c3ccccc3c2=O)c1,i,0%,i,-11,i,89µM*
CCCCNc1ncc2c(-c3ccc(CN4CCN(C)CC4)cc3)cn(C3CCC(O)CC3)c2n1 (stereo not drawn),nt,nt,nt,nt,nt,79µM*!
CCCCN(C)CC(O)Cn1cc(/C=C/C(=O)c2ccc(Br)cc2)c2ccccc21 (stereo not drawn),i,6%,i,74*,?,-2%
CC(=O)C=C=C1C(C)(C)CC(O)CC1(C)O[C@@H]1O[C@H](CO[C@H]2OC[C@](O)(CO)[C@H]2O)[C@@H](O)[C@H](O)[C@H]1O (stereo partly drawn),nt,nt,nt,nt,nt,-7%[29.8 µM]
CCn1cc(C(=O)N2CCN(c3cccc(C(F)(F)F)c3)CC2)c2cc(OC)c(OC)cc2c1=O,i,7%,i,18,i,-1%
CC(=O)c1cccc(NC(=O)CN2C=NS(=O)(=O)c3ccc(C)cc32)c1,i,2%,i,-5,i,4%
COc1cccc(NC(=O)Cn2c(=O)n(Cc3ccco3)c(=O)c3cc(OC)c(OC)cc32)c1,i,2%,i,74*,i,-3%
NCc1ccc(OCCCc2sc(-c3ccc4c(c3)/C(=N/Nc3nc5ccccc5s3)CCC4)nc2C(=O)O)cc1,nt,nt,nt,nt,nt,40µM*!
C[C@]12CC[C@@H]3c4ccc(O)cc4CC[C@H]3[C@H]1C[C@@H](O)[C@H]2O,nt,nt,nt,nt,nt,-27%[57.5 µM]
COc1ccc(OC)c(NC(=O)C2CCN(S(=O)(=O)c3ccc4c(c3)CCCC(=O)N4)CC2)c1,i,2%,i,72*,i,2%
Cc1cc(-c2nnc3n2CCCCCCC3)c(C)n1-c1ccccc1,nt,nt,nt,nt,nt,1%
CC(C)(Sc1ccc(CCN(CCCCC2CCCCC2)C(=O)NC2CCCCC2)cc1)C(=O)O,nt,nt,nt,-6,nt,32µM*!
COc1cc(C)c(C(=O)OC2C(C)OC(OC3CCC(C)C4C3C=C(C)C3/C(C)=C\CC/C(C)=C/C5(C)C=C(C(=O)O)C(C)CC56OC(=O)/C(=C(\O)C34C)C6=O)C(O)C2O)c(OC)c1 (stereo not drawn),nt,nt,nt,nt,nt,8%[12.6 µM]
CC(C)(C)OC(=O)N1CCN(c2cnc(NCc3ccc(-c4ccc(C#N)cc4)o3)nc2)CC1,nt,nt,nt,nt,nt,2%
Cc1cc(-c2nnc3n2CCCCCC3)c(C)n1-c1ccccc1,nt,nt,nt,nt,nt,12%
COc1ccc2nc(S(=O)(=O)Cc3ncc(C)c(OC)c3C)[nH]c2c1,nt,nt,nt,nt,nt,11%[57.5 µM]
COc1cccc(NC(=O)CSc2nnc(-c3cccc(OC)c3)o2)c1,i,-7%,i,78*,i,6%
CCCCn1c(=N)n(CCCOc2ccc(F)cc2)c2ccccc21,i,4%,i,76*,i,-14%
CC(C)C(CO)Nc1nc(Nc2ccc(C(=O)O)c(Cl)c2)c2ncn(C(C)C)c2n1 (stereo not drawn),nt,nt,nt,nt,nt,3%[57.5 µM]
SMILES,B2AR arrestin ag,GALK inhibitor,TSG101-PTAP inh,DRV1 agonist,GALC G270D up,NTMT1 inhibitor
CC(=O)c1cccc(NS(=O)(=O)c2cccc(S(=O)(=O)c3ccc(Br)cc3)c2)c1,i,-19%,i,63*,i,-7%
COc1ccc(/C=C/C(=O)Nc2ccc(Cl)c(Cl)c2)cc1,i,-3%,i,68*,i,-8%
CNCc1ccccc1,nt,nt,nt,-2,i,56µM*
Cc1cccc(NC(=O)c2c(NC(=O)c3ccccc3)sc3c2CCCC3)c1,i,-4%,i,-3,i,45µM*
CNCC[C@H](Oc1cccc2ccccc12)c1cccs1,nt,nt,nt,99*,i,?
COc1cc(Nc2nc3c(s2)CCCC3c2ccc(F)cc2)ccc1-n1cnc(C)c1 (stereo not drawn),nt,nt,nt,nt,nt,6%[57.5 µM]
CCCn1c(=O)sc2cc(NC(=O)COc3ccc(Cl)cc3)ccc21,i,-6%,i,49,i,-2%
Nc1ccc2c(c1)CN1C(=O)c3ccccc3C1=N2,nt,nt,nt,14,i,13µM*
CS(=O)(=O)c1ccc(C(=O)OCC(=O)N2CCN(C3CCCCC3)CC2)cc1[N+](=O)[O-],nt,nt,nt,nt,nt,-5%
CCOC(=O)c1c(N)n(-c2ccccc2CC)c2nc3ccccc3nc12,i,1%,i,-2,?,3%
O=c1c(O)c(-c2ccc(O)cc2O)oc2cc(O)cc(O)c12,nt,nt,nt,-2,nt,45µM*!
CC(=O)Oc1ccc2c(c1)CC[C@@H]1[C@@H]2CC[C@]2(C)[C@@H](O)CC[C@@H]12,nt,nt,nt,?,i,25µM*
O=C(c1ccc(Cl)cc1)N1CCN(c2ccnc3cc(Cl)ccc23)CC1,nt,nt,nt,nt,nt,8%[57.5 µM]
CC(C)(C)c1ccc(/C=C/C(=O)Nc2ccc(S(N)(=O)=O)cc2)cc1,i,-3%,i,94*,i,6%
CC(C)c1onc(-c2c(Cl)cccc2Cl)c1COc1ccc(C=Cc2cccc(C(=O)O)c2)c(Cl)c1,nt,nt,nt,nt,nt,17µM*
c1ccc2c(c1)ncc1nncn12,i,0%,i,0,i,-4%
CCCCN(C)CC(O)Cn1cc(/C=C/C(=O)c2ccc(OC)c(OC)c2)c2ccccc21 (stereo not drawn),i,3%,i,38,32µM*,?
O=C(/C=C/c1ccccc1)Nc1nc(-c2cccs2)ns1,i,2%,i,81*,i,16%
CCOc1cc2c(c(F)c1OCC)C(=N)N(CC(=O)c1cc(N3CCOCC3)c(OC)c(C(C)(C)C)c1)C2,nt,nt,nt,nt,nt,32µM*!
O=C(Nc1ccc(Cl)c(S(=O)(=O)N2CCOCC2)c1)c1ccc(S(=O)(=O)N2CCOCC2)cc1,nt,nt,nt,nt,nt,-29%
Cc1c2cnn(-c3ccccc3)c(=O)c2c(C)n1CC(=O)N1CCN(c2ccc(F)cc2)CC1,i,0%,i,0,i,?
